Experiment [1] deals with human CYP2C9, CYP2C9 (gene 1559) (UniProt P11712). Put plainly: NVS_ADME_hCYP2C9: NovaScreen (NVS) CYP450-related Enzyme Activity (ADME) Assay for human CYP2C9 (AID 2283108). The method, boiled down:
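Fluorescence readout of CYP2C9 activity (SF9-expressed human enzyme) at 0.75 h. The primary screen used 10 uM in duplicate, with concentration-response follow-up for actives; acetonitrile was the negative control.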

For experiment [2], the target named is Cytochrome P450 2C19 (Homo sapiens) (UniProt P33261). The experiment is described as follows: NVS_ADME_hCYP2C19: NovaScreen (NVS) CYP450-related Enzyme Activity (ADME) Assay for human CYP2C19 (AID 2283113).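 On AC50: potency for inhibition seen as loss of fluorescent signal.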 The method, boiled down:
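Compounds first screened in duplicate at 10 uM, then confirmed in concentration series. Insect-cell-expressed human CYP2C19 turned over a fluorogenic substrate, and fluorescence was read after 1 h. Inhibition taken as signal loss relative to acetonitrile.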

Experiment [3] concerns the target human Beta-secretase (BACE), BACE1 (gene 23621) (UniProt P56817). Put plainly: NVS_ENZ_hBACE: NovaScreen (NVS) Enzymatic Assay for human Beta-secretase (BACE) (AID 2283140).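 Further: hits are inhibitors that reduce fluorescent substrate signal versus DMSO.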 The method, boiled down:
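Compounds were first tested in duplicate at 25 uM, then actives in concentration series, against recombinant BACE1 from SF9 cells. Enzyme activity was measured by fluorescence intensity 1 hour after dosing, with DMSO as negative control.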

The target in experiment [4] is human Caspase 4 (CASP4), CASP4 (gene 837) (UniProt P49662). Put plainly: NVS_ENZ_hCASP4: NovaScreen (NVS) Enzymatic Assay for human Caspase 4 (CASP4) (AID 2283143). The method, boiled down: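 The cell-free assay used E. coli-expressed enzyme with a fluorogenic substrate, read 2 h after dosing. Signal loss was scored versus DMSO. Screening was in duplicate at 25 uM, then singleton concentration-response up to 50 uM.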

Experiment [5] addresses human Caspase 5 (CASP5), CASP5 (gene 838) (UniProt P51878). The experiment is described as follows: NVS_ENZ_hCASP5: NovaScreen (NVS) Enzymatic Assay for human Caspase 5 (CASP5) (AID 2283137). The essentials: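 E. coli-derived enzyme, cell-free, 2 h incubation, fluorescence intensity. 25 uM duplicate single-point; hits → concentration series to 50 uM. DMSO baseline, positive/negative controls on every plate.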

The target in experiment [6] is human Acid Phosphatase 1 (ACP1), ACP1 (gene 52) (UniProt P24666). The experiment is described as follows: NVS_ENZ_hACP1: NovaScreen (NVS) Enzymatic Assay for human Acid Phosphatase 1 (ACP1) (AID 2283136). The essentials:
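Recombinant enzyme expressed in Sf9 cells, tested cell-free; activity read by fluorescence with electrophoretic mobility shift separation of substrate and product, 1.5 h after dosing. Primary screen in duplicate at 25 uM, actives then run in concentration series; loss of signal versus DMSO.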

Experiment [7] concerns the target human AKT serine/threonine Kinase 1 (AKT1), AKT1 (gene 207) (UniProt P31749). The experiment is described as follows: NVS_ENZ_hAKT1: NovaScreen (NVS) Enzymatic Assay for human AKT serine/threonine Kinase 1 (AKT1) (AID 2283138). The method, boiled down:
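Recombinant AKT1, specific substrate, cell-free; 1 h; fluorescence intensity/electrophoretic mobility shift. Duplicate single-point 25 uM, then singleton CRC max 50 uM. DMSO = negative control/baseline; signal loss = inhibition.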

Experiment [8] concerns the target human Caspase 8 (CASP8), CASP8 (gene 841) (UniProt Q14790). Put plainly: NVS_ENZ_hCASP8: NovaScreen (NVS) Enzymatic Assay for human Caspase 8 (CASP8) (AID 2283146). The essentials: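 E. coli-expressed enzyme was used in a cell-free fluorogenic substrate assay read 1 h after dosing. Loss of signal was scored relative to DMSO, and the primary screen was run in duplicate at 25 uM.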

Inconclusive results are not listed. The source made the active and inactive calls. How the source made its calls: active means hit-call score of the fitted dose curve at least 0.9, where 1 is the maximum; inconclusive means response in the unintended direction; inactive means score below 0.9.

Chain of human CYP2C9, CYP2C9 (gene 1559) (P11712 whole entry, looked up): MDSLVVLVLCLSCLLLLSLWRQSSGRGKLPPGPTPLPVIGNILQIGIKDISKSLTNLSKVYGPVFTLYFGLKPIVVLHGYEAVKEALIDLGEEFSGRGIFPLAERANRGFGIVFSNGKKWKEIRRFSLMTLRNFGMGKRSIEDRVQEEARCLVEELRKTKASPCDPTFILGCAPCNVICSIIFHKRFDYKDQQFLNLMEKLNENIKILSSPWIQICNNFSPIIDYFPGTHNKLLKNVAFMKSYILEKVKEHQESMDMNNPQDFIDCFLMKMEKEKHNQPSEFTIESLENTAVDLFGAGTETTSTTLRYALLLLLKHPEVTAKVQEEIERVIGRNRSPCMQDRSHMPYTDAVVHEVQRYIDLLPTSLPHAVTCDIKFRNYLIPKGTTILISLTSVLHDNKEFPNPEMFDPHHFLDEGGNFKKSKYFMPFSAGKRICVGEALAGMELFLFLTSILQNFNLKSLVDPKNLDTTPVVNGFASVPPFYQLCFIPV
Chain of human Caspase 4 (CASP4), CASP4 (gene 837) (P49662 whole entry, looked up): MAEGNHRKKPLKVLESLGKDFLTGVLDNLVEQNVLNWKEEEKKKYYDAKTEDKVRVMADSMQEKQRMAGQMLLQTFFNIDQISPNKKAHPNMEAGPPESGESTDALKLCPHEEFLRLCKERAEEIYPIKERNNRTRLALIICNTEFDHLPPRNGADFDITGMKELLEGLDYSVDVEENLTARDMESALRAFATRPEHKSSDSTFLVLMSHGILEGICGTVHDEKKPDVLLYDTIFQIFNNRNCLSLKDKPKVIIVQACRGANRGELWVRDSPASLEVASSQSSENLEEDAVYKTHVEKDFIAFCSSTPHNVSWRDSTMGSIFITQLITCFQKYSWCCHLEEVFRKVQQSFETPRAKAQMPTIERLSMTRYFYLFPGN
Chain of human Caspase 8 (CASP8), CASP8 (gene 841) (Q14790 whole entry, looked up): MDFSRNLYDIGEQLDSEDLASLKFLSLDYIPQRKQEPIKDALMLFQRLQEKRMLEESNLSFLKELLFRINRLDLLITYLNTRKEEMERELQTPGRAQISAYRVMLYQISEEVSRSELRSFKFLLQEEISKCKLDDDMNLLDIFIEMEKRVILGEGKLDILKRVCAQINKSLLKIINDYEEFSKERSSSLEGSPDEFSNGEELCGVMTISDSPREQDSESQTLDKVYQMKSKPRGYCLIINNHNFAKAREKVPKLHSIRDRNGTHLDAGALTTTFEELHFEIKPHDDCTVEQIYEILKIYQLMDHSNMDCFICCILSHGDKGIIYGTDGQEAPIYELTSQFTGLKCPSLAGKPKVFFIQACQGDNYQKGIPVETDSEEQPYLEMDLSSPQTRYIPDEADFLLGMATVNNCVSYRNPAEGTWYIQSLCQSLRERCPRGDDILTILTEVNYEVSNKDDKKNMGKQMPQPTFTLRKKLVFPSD
Chain of human Caspase 5 (CASP5), CASP5 (gene 838) (P51878 whole entry, looked up): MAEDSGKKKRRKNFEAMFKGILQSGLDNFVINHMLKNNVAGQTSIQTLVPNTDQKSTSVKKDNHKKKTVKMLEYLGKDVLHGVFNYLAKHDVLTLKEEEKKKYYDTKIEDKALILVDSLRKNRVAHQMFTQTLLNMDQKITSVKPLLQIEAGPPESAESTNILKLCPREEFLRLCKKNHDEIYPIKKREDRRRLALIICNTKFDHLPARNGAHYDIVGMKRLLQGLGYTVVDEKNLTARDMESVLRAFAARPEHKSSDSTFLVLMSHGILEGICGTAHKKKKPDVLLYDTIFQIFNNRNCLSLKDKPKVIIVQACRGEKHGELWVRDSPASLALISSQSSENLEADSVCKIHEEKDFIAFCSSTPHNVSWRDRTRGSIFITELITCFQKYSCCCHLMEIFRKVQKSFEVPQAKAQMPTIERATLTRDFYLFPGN
Chain of human Beta-secretase (BACE), BACE1 (gene 23621) (P56817 whole entry, looked up): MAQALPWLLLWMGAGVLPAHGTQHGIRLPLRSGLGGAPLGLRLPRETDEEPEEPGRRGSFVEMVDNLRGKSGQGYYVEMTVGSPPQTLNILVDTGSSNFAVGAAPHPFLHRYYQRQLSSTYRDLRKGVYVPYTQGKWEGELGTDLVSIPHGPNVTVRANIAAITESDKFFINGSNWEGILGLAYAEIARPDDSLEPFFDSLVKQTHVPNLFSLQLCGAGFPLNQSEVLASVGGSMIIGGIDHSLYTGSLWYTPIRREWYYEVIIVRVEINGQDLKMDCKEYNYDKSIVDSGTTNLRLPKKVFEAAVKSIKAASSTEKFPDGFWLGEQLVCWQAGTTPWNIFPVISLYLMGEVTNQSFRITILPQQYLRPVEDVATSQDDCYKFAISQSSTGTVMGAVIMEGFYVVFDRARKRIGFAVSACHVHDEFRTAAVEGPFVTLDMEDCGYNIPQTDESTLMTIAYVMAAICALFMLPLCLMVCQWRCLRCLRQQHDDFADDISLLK
Chain of human Acid Phosphatase 1 (ACP1), ACP1 (gene 52) (P24666 whole entry, looked up): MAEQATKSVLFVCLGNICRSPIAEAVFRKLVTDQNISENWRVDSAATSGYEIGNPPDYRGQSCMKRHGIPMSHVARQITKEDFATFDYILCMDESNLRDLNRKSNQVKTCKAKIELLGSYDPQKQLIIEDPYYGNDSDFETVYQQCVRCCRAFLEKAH
Chain of human AKT serine/threonine Kinase 1 (AKT1), AKT1 (gene 207) (P31749 whole entry, looked up): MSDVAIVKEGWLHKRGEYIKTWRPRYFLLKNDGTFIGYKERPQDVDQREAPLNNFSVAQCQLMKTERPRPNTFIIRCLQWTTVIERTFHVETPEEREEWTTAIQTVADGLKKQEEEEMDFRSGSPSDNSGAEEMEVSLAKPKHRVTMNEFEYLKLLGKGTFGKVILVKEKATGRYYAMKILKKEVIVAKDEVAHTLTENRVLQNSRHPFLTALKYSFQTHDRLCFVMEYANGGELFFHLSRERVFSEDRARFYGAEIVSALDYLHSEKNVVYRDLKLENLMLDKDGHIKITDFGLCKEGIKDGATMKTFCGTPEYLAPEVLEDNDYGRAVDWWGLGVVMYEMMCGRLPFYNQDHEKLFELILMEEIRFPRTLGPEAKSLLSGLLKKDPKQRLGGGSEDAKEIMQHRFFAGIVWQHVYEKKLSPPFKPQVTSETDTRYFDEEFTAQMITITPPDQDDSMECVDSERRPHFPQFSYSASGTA

In the case of `CCOC(=O)c1ccc(C2CCC(NC[C@H](O)COc3ccc(O)c(NS(C)(=O)=O)c3)CC2)cc1` (stereo not given in full), the AC50 in experiment [1] was 2.14 µM (active); in experiment [2] it was 1.74 µM (active). On to `CN(C)c1ccc(Cc2ccc(N(C)C)cc2)cc1`, for which the AC50 in experiment [2] was 0.727 µM (active).

As to `CCCCCCc1ccc(O)cc1O`, the values for the AC50 in experiment [1] and in experiment [2] were 10 µM (active) and 4.91 µM (active), respectively. Also, in experiment [3], the call was inactive. Consider `CNS(=O)(=O)c1cc(C(=O)N2CCC(CCN3C4CCC3CC(n3c(C)nc5ccccc53)C4)(c3cccc(F)c3)CC2)c(Cl)cc1F` (stereo not given), for which the AC50 in experiment [1] is 6.52 µM (active); in experiment [2], 6.01 µM (active). For the same compound, the outcome in experiment [4] was inactive. Consider `COc1ccc(-n2nc(C(F)F)cc2-c2ccc(S(C)=O)cc2)cc1` (stereo not given), for which the AC50 in experiment [2] was 0.967 µM (active). With `CCN(C(=O)c1cc(C)cc(OC[C@H](C)Nc2ccncc2)c1)C(C)C`, in experiment [1], the AC50 was 4.5 µM (active). As to `O=C(O)CC(O)C(=O)O` (stereo not given), the concentration at half-maximal activity (AC50) in experiment [2] is 12.9 µM (active).

`COc1ccc(/C=C/S(=O)(=O)NC(=O)c2ccc(C)cc2Cl)cc1`: the AC50 in experiment [1] was 12.7 µM (active).

Turning to `CC(C)(O)c1coc(S(=O)(=O)NC(=O)Nc2c3c(cc4c2CCC4)CCC3)c1`, the AC50 is 13.4 µM (active) in experiment [1] and 10 µM (active) in experiment [2]. As to `O=C(NS(=O)(=O)/C=C/c1ccccc1)c1ccc(F)cc1Cl`, the concentration at half-maximal activity (AC50) in experiment [1] was 6.85 µM (active). Consider `CC(C)=CCCC(C)CCO` (stereo not given), for which the outcome in experiment [2] was inactive. For `Cc1[nH]cnc1C[C@H]1CCc2c(C)c3ccccc3n2C1=O`, the AC50 in experiment [1] was 1.77 µM (active); in experiment [2], 0.636 µM (active).

As for `Nc1ccc(Nc2ccccc2)cc1`, the AC50 in experiment [1] is 16.1 µM (active); in experiment [2], 6.51 µM (active). In addition, the call in experiment [5] and in experiment [4] was inactive. For the compound `CC(=O)OCCC(C)C`, the AC50 in experiment [1] is 8.59 µM (active). As for `On1ccccc1=S`, in experiment [2], the AC50 is 5.15 µM (active). Consider `CC(C)c1cccc(C(C)C)c1N1C(=O)c2ccc(O)cc2C1=O`, for which the figures for the AC50 in experiment [1] and in experiment [2] were 4.78 µM (active) and 5.11 µM (active), respectively. Moreover, the compound was classed as inactive in experiment [6], in experiment [7] and in experiment [8].

(Values after PubChem BioAssay (EPA / NIEHS).)
